# The list is not random: actives were taken first. Their share in the collection is about 0.67%.
# Vc quorum ag = induces V. cholerae light production without autoinducers; V. cholerae BH1578 lux reporter, luminescence, 6 h; activation, % at 18.7 µM; 350,000 compounds, 0.16% hits; in the data active means activation mostly above about 9.7%, no sharp cut-off
# TcdB GH inh = inhibitors of Clostridioides difficile toxin B glycohydrolase; inhibition, % at 9.99 µM; TcdB glycohydrolase enzymatic assay, plate reader; 350,000 compounds, 0.24% hits; P18177; in the data active means inhibition above about 10%
# RN4220 kill = kills Staphylococcus aureus RN4220 | inhibition, % (test concentration not listed) | S. aureus RN4220 growth, OD600, 16 h | 330,000 compounds, 0.33% hits; in the data active means inhibition above about 85%;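 further: plate controls were untreated cells for no effect and reference antibiotic for full effect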
# Sa ugtP lethal = compounds lethal to S. aureus RN4220 ugtP deletion mutant. OD600 growth, 16 h. growth inhibition, % (no concentration beside the values). 330,000 compounds, 0.54% hits. AID 1259309; in the data active means growth inhibition above about 68%;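 further: plate controls were untreated wells for no effect and antibiotic for full effect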
# An asterisk follows results filed as active; i = inactive; . = not tested or not shown; + = active, no number.
SMILES,Vc quorum ag,TcdB GH inh,RN4220 kill,Sa ugtP lethal
COc1cc2[nH]c(=S)nc(NCCC(C)C)c2cc1OC,0,10*,3,6
CCOc1ccc(NS(=O)(=O)c2cc(NC(=O)c3ccc(C)cc3)ccc2Cl)cc1,2,.,2,85*
Cc1csc(=NN=Cc2ccccc2)n1Cc1ccco1,.,.,-4,30
Cc1cc(O)ccc1N=Cc1c(C(F)(F)F)[nH][nH]c1=O,0,15*,5,4
CC(C)(Sc1ccc(CCN(CCCCC2CCCCC2)C(=O)NC2CCCCC2)cc1)C(=O)O,i,-1,66,86*
COC(=O)C1CC1C(NP(=O)(c1ccccc1)c1ccccc1)c1ccccc1 (stereo not given),.,.,6,0
C/C(=N\NC(N)=S)c1ccc2c(c1)OCCO2,-2,12*,.,.
COc1ccc(CC(O)=C(C#N)c2nc3ccccc3s2)cc1,.,.,77,73
Cc1noc(C)c1S(=O)(=O)Nc1ccc2c(c1)CC(=O)N(C(C)CO)CC(C)C(CN(C)S(=O)(=O)c1ccc(F)cc1)O2 (stereo not given),.,.,6,5
Cc1onc(-c2c(F)cccc2Cl)c1C(=O)Nc1nnc(C(F)(F)F)s1,8,16*,63,52
O=C(Nc1ncc([N+](=O)[O-])s1)c1ccc2c(c1)OCO2,0,2,.,.
COCCNC(=S)N(CCO)Cc1cc2cc3c(cc2[nH]c1=O)OCO3,-8,-3,5,17
CCCNC(=O)C1CC(=O)N(c2ccc(OCC)cc2)C1 (stereo not given),0,11*,7,4
Cc1cc(C)c(C)c(OCc2nc(-c3cccnc3)no2)c1,i,.,3,-5
Oc1ccc(/C=N/NC(=S)Nc2cccnc2)cc1O,0,26*,.,.
COc1ccc(OCc2nnc3n2N=C(c2ccc(C)cc2)CS3)cc1,+,1,16,11
COc1ccc(NC(c2ccccc2)c2ccncc2)cc1 (stereo not given),1,16*,3,4
CCn1nnnc1NC(=O)c1cccc(OC)c1,0,-2,6,4
Cc1ccsc1C=NNC(=O)C(=O)NCC(C)C,.,.,6,7
CNC(=O)C1Cc2c(-c3ccccc3Oc3ccccc3)ccnc2O1 (stereo not given),i,13*,.,.
CCOC(=O)C1=C(N)n2c(sc(=Cc3cccnc3)c2=O)=C(C(=O)OC)C1c1cccnc1 (stereo not given),.,.,4,1
CC(C)(C)OC(=O)NN=Cc1ccc(N2CCOCC2)s1,.,.,4,0
CC1=NNC(=O)C1CCC(=O)NN=Cc1ccc(Cl)cc1Cl (stereo not given),.,.,2,2
CCN(CC)c1nc(Nc2ccccc2)nc(Oc2ccc(=O)[nH]n2)n1,-1,.,1,-6
C#CCOCCOCCOCCNc1nc(N2CCOCC2)nc(N2CCN(C(=O)C(Cc3cc4ccccc4[nH]3)n3cc(C(N)CC(C)C)nn3)CC2)n1 (stereo not given),.,.,4,6
SMILES,Vc quorum ag,TcdB GH inh,RN4220 kill,Sa ugtP lethal
O=C(NN=Cc1cccnc1)c1ccc(NC(=O)c2cccc(Cl)c2)cc1,.,.,-4,-13
O=C(Nc1cccc(Cl)c1)c1cccc(Oc2ccc([N+](=O)[O-])cc2Cl)c1,i,-1,-12,-22
COc1ccc(OC)c(S(=O)(=O)N2CCC(C(=O)N3CCCC3)CC2)c1,0,-2,1,7
[O-][n+]1ccccc1/C=C/c1ccccc1,0,1,1,2
CN1C(=O)C(c2nnc(Nc3cccc4ccccc34)s2)C2CC1(C)Oc1ccccc12 (stereo not given),i,11*,0,-22
Brc1ccsc1C=NNc1ccccc1,.,.,0,25
CC1CCC(C(C)C)C(OC(=O)C[n+]2cc(-c3ccc(Cl)cc3)n3c2CCC3)C1 (stereo not given),0,0,101*,101*
COc1ccc(-[n+]2c(C)cc(/C=C3\Sc4ccccc4N3C)cc2C)cc1,5,10,100*,100*
CC(C)C(NC(=O)NCc1cccs1)C(=O)O (stereo not given),.,.,0,-9
C(#Cc1ccccc1)C[N+]1(CC#Cc2cccc3ccccc23)CCCC1,0,1,88,98*
CN1C(=O)c2cc(NC(=O)c3cccc(F)c3)ccc2OC[C@H]2O[C@H](CC(=O)NCC3CCCCC3)CC[C@@H]21,.,11*,.,.
Cc1cc(C=C(C#N)C(=O)Nc2ccccc2)c(C)n1-c1cccnc1,.,.,6,-12
CCOC(=O)COc1ccc2ccccc2c1/C=C/[N+](=O)[O-],0,0,81,87*
CCN1C(=O)C2C(c3ccc(-c4ccc(F)cc4)cc3)N[C@@](Cc3ccccc3)(C(=O)OC)C2C1=O (stereo not given in full),.,.,-2,-21
CCCSC(=S)c1c(C)[nH]n(-c2ccccc2)c1=O,-1,-2,91*,90*
O=C(C[n+]1cc(-c2ccc(Cl)c(Cl)c2)n2c1CCC2)N1c2ccccc2Sc2ccccc21,0,.,100*,101*
Cc1cccc(N=C2NC(=O)CS2)c1,.,.,4,3
CC(OC(=O)C1=COCCO1)C(=O)c1ccc(Br)cc1 (stereo not given),i,14*,3,4
CCOc1ccc(/C=C/[N+](=O)[O-])c2ccccc12,0,.,96*,95*
O=C1Nc2ccccc2SC1=Cc1ccccc1,0,1,.,.
O=C(Nc1nnc(C2CC2)s1)C1COc2ccccc2O1 (stereo not given),i,.,0,-9
NC(=S)NN=C1CCSc2ccc(Cl)cc21,.,.,4,0
O=C(NC(=S)Nc1ccc(S(=O)(=O)Nc2nccs2)cc1)c1ccccc1,i,.,14,91*
COc1ccc(C(=O)COC(=O)c2ccc(OC)c(OC)c2)cc1OC,0,42*,-3,-1
O=S1(=O)C=C(Sc2nc3ccccc3s2)c2ccccc21,.,.,54,91*
SMILES,Vc quorum ag,TcdB GH inh,RN4220 kill,Sa ugtP lethal
CCCCC(CC)COC1(c2ccccc2)OC(=O)c2ccccc21 (stereo not given),-4,.,-4,86*
COc1ccc(C(=O)OCC(=O)c2ccc(F)cc2)cc1OC,i,2,-2,-5
O=C(Nc1ccc(O)cc1)/C(=C\c1cccs1)NC(=O)c1ccccc1,-1,19*,4,-2
O=C(c1cc(-c2ccc3c(c2)OCO3)on1)N1CCN(c2ccccc2)CC1,-1,.,2,-3
NN=CC(=NNc1ccc(Cl)cc1)C(=O)c1ccncc1,.,.,2,1
CCCCCCCCn1ccc(=N)cc1,-1,1,4,14
COc1cccc(C(=O)COC(=O)c2ccc(NC(=O)c3ccccc3)cc2)c1,1,22*,6,5
O=C(Nc1nnc(-c2ccccc2)o1)c1ccc(Cl)cc1,i,.,96*,99*
O=c1ccc2ccc(OC3OC(CO)C(O)C(O)C3O)c(O)c2o1 (stereo not given),.,.,2,-1
Oc1ccc(Cl)cc1/C=C/c1ccc2cccc(O)c2n1,-1,2,15,27
CN1C(=O)NC(c2ccc(O)cc2)C2=C1CN(c1ccc(O)cc1)C2=O (stereo not given),-1,19*,5,10
